Consider 11 compounds from PubChem BioAssay (NCATS).

Where “and” joins values, the source holds several entries; their conditions need not be identical. Identical values can stand only once. Results filed as inconclusive are left out. Calls of active or inactive are those of the source. Unless noted, calls follow the shape of the dose curve; as a rule, active = well fitted curve in the direction sought with a large enough effect; inconclusive = small, poorly fitted or top-dose-only effect, or another doubt; inactive = no such curve, though single readings can be large; an effect the other way counts as inactive or inconclusive.

Test [1] can be described thus: Nrf2 qHTS screen for inhibitors: Validation (AID 493153; active = well fitted inhibition curve with a large enough effect in the main read-out, with a control signal flat, not every such curve was filed as active). As to conditions: Potency: luciferase luminescence; viability change: measured here: cytotoxicity max response. The essentials:
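Concentration-response on A549 ARE_Fluc reporter cells exposed 18-24 h at 37 C, 5% CO2. Cytotoxicity read first by CellTiter-Fluor fluorescence (Ex 405/Em 525), then Nrf2 inhibition by BugLite luminescence after 15 min.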
In general terms: In qHTS, concentration-response curves come from the screen itself.

Test [2] is described as follows: qHTS for Inhibitors of Cell Surface uPA Generation: Validation Assay (AID 493164).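 Also: RAW 264.7 macrophage cells exposed to compound for 18 h; 0% is about no effect.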 The method, boiled down:
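ATP-Lite luminescence read-out: ATP remains high when uPA activity-dependent LF translocation into the cytoplasm is blocked. RAW 264.7 cells, 18 h compound exposure at 37 C; 7-point titration, 2.45 nM to 38.3 uM final.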

The target of test [3] is Galactokinase (Homo sapiens) (UniProt P51570). As to the kind of experiment: qHTS Validation Assay for Inhibitors of Human Galactokinase (GALK) (AID 493189). Also: 0% is about no effect. The method, boiled down: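 GALK (5 nM) with 35 uM ATP and 100 uM galactose in HEPES pH8.0, MgCl2, NaCl, DTT, BSA; 1 h at room temperature. Residual ATP read by Kinase-Glo Plus luminescence after 10 min.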
Chain of Galactokinase (Homo sapiens) (P51570 whole entry, looked up): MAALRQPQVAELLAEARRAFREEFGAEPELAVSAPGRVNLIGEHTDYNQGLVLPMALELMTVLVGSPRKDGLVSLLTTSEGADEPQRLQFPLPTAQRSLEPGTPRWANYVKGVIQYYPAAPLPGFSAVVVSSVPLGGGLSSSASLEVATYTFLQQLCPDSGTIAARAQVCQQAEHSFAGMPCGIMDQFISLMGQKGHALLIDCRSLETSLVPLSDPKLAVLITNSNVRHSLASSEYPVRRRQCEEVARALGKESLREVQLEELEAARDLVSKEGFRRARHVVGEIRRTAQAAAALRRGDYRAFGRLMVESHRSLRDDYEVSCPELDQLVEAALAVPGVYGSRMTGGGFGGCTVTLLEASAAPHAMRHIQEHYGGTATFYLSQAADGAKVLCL
Test [4] is described as follows: Validation screen for small molecules that induce DNA re-replication in SW480 colon adenocarcinoma cells (AID 504364). Also: 0% is about no effect. The essentials: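 Image-based DNA content read-out: Hoechst stain 40 min, total nuclear fluorescence intensity (ex 405 nm, em 500-530 nm) after 48 h compound exposure of 250 SW480 cells/well at 37 C, 5% CO2, versus DMSO vehicle.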
Test [5] concerns the target Peptidyl-prolyl cis-trans isomerase NIMA-interacting 1 (Homo sapiens) (UniProt Q13526). The test can be described thus: qHTS Validation Assay to Find Inhibitors of Pin1 (AID 504536; active = well fitted inhibition curve with a large enough effect in the polarisation, with a control signal flat, not every such curve was filed as active; the % refers to the polarisation;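 also: 0% = full Pin1 enzyme wells and -100% = no-enzyme wells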). The essentials:
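Fluorescence polarization competition: compounds (titration) displace HiFluor-488-labeled Pin1-1b peptide from Pin1 (0.3 uM final) in pH 7.5 HEPES buffer with DTT, 10 min at room temperature; %Activity normalized to no-enzyme wells, curves fitted.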

The target of test [6] is Phosphoglycerate kinase, glycosomal (Trypanosoma brucei brucei) (UniProt P07378). The test can be described thus: qHTS Validation Assay to Find Inhibitors of Phosphoglycerate Kinase (AID 504547).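 Also: control wells lack PGK and mark full inhibition.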 The essentials: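 Luminescence end-point (Kinase-Glo Plus, 10 min) after a 60 min room-temperature coupled reaction. GAPDH at 100nM final supplies 1,3-BPG to PGK. Buffer: 100mM TEA pH 7.6, 5mM MgCl2, 0.01% Tween-20. Wells lacking PGK served as controls.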
Chain of Phosphoglycerate kinase, glycosomal (Trypanosoma brucei brucei) (P07378 whole entry, looked up): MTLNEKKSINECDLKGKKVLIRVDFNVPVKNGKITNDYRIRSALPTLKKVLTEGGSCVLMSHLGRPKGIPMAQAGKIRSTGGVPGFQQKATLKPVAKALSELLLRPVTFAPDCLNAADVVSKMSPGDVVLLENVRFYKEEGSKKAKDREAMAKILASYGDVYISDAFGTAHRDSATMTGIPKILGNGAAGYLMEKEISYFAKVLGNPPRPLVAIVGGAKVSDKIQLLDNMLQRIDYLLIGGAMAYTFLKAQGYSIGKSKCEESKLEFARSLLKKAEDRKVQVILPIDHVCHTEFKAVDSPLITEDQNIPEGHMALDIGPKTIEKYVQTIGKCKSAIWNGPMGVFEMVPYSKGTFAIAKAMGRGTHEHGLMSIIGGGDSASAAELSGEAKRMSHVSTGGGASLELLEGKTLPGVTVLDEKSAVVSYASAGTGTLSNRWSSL

Test [7] deals with phosphoglycerate mutase (Leishmania major) (UniProt Q4Q090). The test can be described thus: qHTS Validation Assay to Find Inhibitors of Phosphoglycerate Mutase (AID 504548). Also: series mostly up to about 58 µM; % is scaled to controls: 0 for no effect and ±100 for the full control effect. The method, boiled down:
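Luminescent end-point read-out via Kinase-GloPlus after a 10-minute development. Reaction: 1.25nM Leishmania major PGAM with substrate and compound, 45 minutes at room temperature in TEA buffer (pH 7.6) with MgCl2 and Tween-20.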

Test [8] concerns the target Ubiquitin carboxyl-terminal hydrolase 1 (Homo sapiens) (UniProt O94782). The test can be described thus: Inhibitors of USP1/UAF1: Pilot qHTS (AID 504865).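 Also: rhodamine fluorescence freed from ubiquitin-rhodamine substrate followed over time; top concentration of the series differs between compounds; % is scaled to controls: 0 for no effect and ±100 for the full control effect; nearly all actives have a fitted effect of over 35% in size.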 The essentials: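 USP1/UAF1 complex (1nM) preincubated with compound 15 min at room temperature, then Ub-Rho substrate (150nM final) added. Fluorescence read kinetically at 480/540 nm, 6 reads every 60 seconds. Buffer: 50mM HEPES pH 7.8, 0.5mM EDTA, 0.1 mg/ml BSA, 1mM TCEP, 0.01% Tween-20.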

The nature of test [9]: qHTS for Inhibitors of ATXN expression: Validation (AID 588378). Also: series mostly up to about 57 µM; % is scaled to controls: 0 for no effect and ±100 for the full control effect; nearly all actives have a fitted effect of over 75% in size. The essentials: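 Luminescence from an ATXN2-FFLuc reporter in HEK293 cells served as read-out after 24 h compound treatment at 37 degrees C; CellTiter-Fluor fluorescence was recorded first to assess viability.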
Test [10] is described as follows: qHTS for Inhibitors of ATXN expression: Validation of Cytotoxic Assay (AID 588349). Also: % is scaled to controls: 0 for no effect and ±100 for the full control effect. The method, boiled down: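 Cytotoxicity counter-screen: ATP-based luminescent viability (CellTiter Glo) after 72 hr exposure of HEK293 cells to a compound titration at 37 degrees C.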
Test [11] addresses Androgen receptor (Homo sapiens) (UniProt P10275). The test can be described thus: qHTS assay for small molecule agonists of androgen receptor signaling (AID 588515; active = well fitted curve in the direction sought with a large enough effect in the signal ratio, with a control signal flat; the % refers to the signal ratio; also: % is scaled to controls: 0 for no effect and ±100 for the full control effect). Particulars: AR-UAS-bla HEK293, beta-lactamase ratio, agonist 16 h; activation: stronger effect = higher value. The method, boiled down: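 Stimulation of an AR-responsive β-lactamase reporter in GripTite HEK293 cells was measured after 16 h compound exposure at 37 °C, via CCF4 fluorescence after 2 h RT. EC50 from Hill fits, normalized to R1881 at 30 nM.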

For test [12] the target is unchanged. The test can be described thus: qHTS assay for small molecule antagonists of androgen receptor signaling (AID 588516; active = well fitted curve in the direction sought with a large enough effect in the signal ratio, with a control signal flat, not every such curve was filed as active; the % refers to the signal ratio; also: % is scaled to controls: 0 for no effect and ±100 for the full control effect). The essentials:
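AR-UAS-bla-GripTite HEK 293 cells (2000/well, 5 h at 37 C) received compound titrations, then R1881 at 10 nM final; after 16 h at 37 C, CCF4 dye 2 h RT, beta-lactamase fluorescence read; IC50 from Hill fits.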

For test [13], the target named is Bile acid receptor (Homo sapiens) (UniProt Q96RI1). The test can be described thus: qHTS assay for small molecule antagonists of farnesoid X receptor signaling (AID 588526; calls by dose curve; also: % is scaled to controls: 0 for no effect and ±100 for the full control effect). The method, boiled down:
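Beta-lactamase reporter antagonist mode: HEK293T FXR-UAS-bla cells, titrated compound, CDCA stimulation, 16 h 37 C, CCF4 dye 2 h RT. Data normalized to CDCA 50 uM and DMSO; Hill-fit IC50.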

Test [14] can be described thus: qHTS assay for small molecule antagonists of peroxisome proliferator-activated receptor delta signaling (AID 588535; active = well fitted inhibition curve with a large enough effect in the signal ratio, with a control signal flat, not every such curve was filed as active; the % refers to the signal ratio;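 as to max response: cells co-treated with a PPAR-delta agonist as stimulator during compound exposure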). As to conditions: HEK293T PPARd-UAS-bla, beta-lactamase FRET ratio, 18 h; 460 nm channel. The method, boiled down:
(§1)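 Titrations were run on PPAR-delta-UAS-bla HEK293T cells in charcoal/dextran-stripped serum, incubated 18 h at 37 C. CCF4 fluorescence (460/530 nm) after 2 h RT; Hill equation yields IC50 and maximal response.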

Test [15] has as its target Peroxisome proliferator-activated receptor delta (Homo sapiens) (UniProt Q03181). Described as above. The essentials:
as §1

Chain of Androgen receptor (Homo sapiens) (P10275 whole entry, looked up): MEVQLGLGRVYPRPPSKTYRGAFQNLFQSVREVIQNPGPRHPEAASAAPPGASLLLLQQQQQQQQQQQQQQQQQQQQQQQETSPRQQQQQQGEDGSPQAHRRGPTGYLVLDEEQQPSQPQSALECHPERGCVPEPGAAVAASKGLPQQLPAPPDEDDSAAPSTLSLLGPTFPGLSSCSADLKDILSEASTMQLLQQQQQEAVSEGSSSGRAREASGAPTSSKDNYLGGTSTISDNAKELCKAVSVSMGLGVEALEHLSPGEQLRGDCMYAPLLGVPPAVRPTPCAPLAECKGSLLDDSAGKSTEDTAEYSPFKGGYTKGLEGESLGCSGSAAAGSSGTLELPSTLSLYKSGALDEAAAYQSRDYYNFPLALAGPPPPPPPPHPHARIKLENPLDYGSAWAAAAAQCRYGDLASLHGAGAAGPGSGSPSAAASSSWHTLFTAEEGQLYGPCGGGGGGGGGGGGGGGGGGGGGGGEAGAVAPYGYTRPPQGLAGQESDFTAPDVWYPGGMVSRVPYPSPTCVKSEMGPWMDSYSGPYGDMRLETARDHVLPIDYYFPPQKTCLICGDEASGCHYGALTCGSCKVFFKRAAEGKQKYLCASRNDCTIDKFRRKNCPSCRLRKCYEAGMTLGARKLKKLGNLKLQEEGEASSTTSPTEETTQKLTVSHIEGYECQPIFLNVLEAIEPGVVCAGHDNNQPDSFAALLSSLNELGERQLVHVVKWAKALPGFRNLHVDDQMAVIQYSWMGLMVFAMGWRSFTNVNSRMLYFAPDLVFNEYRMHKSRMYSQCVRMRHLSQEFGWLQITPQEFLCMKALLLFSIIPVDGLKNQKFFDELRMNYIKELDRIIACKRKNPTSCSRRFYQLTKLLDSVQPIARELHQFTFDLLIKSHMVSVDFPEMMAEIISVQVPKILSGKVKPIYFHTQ
Chain of phosphoglycerate mutase (Leishmania major) (Q4Q090 1-553): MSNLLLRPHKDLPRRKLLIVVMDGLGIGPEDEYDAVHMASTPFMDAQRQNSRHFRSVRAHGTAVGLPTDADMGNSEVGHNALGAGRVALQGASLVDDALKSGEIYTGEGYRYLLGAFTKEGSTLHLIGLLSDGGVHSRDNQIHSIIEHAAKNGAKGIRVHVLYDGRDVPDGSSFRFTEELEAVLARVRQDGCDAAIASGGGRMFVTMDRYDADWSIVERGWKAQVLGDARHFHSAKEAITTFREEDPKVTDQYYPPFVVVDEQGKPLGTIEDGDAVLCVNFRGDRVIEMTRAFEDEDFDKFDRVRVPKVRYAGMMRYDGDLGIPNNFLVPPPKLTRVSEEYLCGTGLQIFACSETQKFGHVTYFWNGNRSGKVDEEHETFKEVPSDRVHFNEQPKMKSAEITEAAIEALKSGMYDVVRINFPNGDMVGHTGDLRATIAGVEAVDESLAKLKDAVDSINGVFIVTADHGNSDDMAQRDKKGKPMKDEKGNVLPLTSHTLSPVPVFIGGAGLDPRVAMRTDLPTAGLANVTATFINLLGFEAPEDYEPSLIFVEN
Chain of Ubiquitin carboxyl-terminal hydrolase 1 (Homo sapiens) (O94782 whole entry, looked up): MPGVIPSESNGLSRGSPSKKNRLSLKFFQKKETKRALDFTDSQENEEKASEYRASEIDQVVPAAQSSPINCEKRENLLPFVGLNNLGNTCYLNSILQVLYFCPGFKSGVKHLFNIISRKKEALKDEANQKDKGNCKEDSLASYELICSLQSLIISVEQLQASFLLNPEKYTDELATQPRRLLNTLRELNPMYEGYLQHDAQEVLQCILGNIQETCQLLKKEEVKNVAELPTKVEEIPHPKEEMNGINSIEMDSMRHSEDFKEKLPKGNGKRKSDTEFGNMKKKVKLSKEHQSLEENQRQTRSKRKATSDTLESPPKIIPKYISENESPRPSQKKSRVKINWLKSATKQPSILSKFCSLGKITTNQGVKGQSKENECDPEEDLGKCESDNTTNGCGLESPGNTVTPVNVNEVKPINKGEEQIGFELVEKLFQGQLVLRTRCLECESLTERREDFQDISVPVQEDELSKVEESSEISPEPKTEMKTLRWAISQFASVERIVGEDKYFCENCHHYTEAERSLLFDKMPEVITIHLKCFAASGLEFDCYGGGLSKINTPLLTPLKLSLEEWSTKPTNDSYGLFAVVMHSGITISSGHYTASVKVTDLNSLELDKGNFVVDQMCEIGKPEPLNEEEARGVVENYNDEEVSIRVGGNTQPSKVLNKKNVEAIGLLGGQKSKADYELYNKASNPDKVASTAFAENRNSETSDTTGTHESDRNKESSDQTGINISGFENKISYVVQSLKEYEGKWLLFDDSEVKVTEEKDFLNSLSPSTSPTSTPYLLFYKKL
Chain of Peptidyl-prolyl cis-trans isomerase NIMA-interacting 1 (Homo sapiens) (Q13526 whole entry, looked up): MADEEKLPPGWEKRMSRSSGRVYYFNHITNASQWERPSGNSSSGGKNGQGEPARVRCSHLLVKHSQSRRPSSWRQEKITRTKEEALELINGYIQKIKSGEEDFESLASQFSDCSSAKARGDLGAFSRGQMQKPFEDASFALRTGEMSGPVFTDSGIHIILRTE
Chain of Bile acid receptor (Homo sapiens) (Q96RI1 whole entry, looked up): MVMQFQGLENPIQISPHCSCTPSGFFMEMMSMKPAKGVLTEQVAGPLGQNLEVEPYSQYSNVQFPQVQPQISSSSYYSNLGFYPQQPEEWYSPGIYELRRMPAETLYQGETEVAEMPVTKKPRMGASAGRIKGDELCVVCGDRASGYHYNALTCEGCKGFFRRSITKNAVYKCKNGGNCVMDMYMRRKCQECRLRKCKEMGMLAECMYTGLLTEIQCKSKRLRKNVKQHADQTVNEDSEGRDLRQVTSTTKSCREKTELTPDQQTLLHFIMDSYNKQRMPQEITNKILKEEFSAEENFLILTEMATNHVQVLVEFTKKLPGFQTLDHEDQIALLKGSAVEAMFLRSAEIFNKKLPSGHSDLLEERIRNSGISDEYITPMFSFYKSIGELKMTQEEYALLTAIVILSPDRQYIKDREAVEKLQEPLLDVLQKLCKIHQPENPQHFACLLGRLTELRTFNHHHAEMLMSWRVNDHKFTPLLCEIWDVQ
Chain of Peroxisome proliferator-activated receptor delta (Homo sapiens) (Q03181 whole entry, looked up): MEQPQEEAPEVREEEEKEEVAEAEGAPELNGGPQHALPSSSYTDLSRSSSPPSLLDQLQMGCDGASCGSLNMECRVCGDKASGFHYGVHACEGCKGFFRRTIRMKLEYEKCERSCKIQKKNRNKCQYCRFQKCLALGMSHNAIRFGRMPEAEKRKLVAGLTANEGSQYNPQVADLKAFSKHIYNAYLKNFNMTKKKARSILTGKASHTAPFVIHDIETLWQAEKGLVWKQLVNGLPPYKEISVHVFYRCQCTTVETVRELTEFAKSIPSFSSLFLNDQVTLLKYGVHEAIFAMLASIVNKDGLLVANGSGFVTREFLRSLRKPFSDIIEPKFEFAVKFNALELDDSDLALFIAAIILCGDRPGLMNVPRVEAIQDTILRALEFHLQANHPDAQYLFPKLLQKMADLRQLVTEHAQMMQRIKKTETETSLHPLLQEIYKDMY

With `C[N+](C)(C)CCCCCCCCCC[N+](C)(C)C`, the Potency result in test [1], in test [8] and in test [9] was “inactive” throughout. In addition, in test [1], the viability change is -2.44%. Moreover, the outcome in test [2], in test [3], in test [4], in [5], in test [6] and in [7] was inactive.

As for `CN(C)CC[C@@H](c1ccc(Br)cc1)c1ccccn1`, the Potency entry in [1], in test [8] and in test [9] was “inactive” in each case. Besides, the viability change in test [1] turned out to be 1.19%. Moreover, the call in [2], in test [3], in [4], in test [5], in [6] and in test [7] was inactive.

Turning to `CN(C)CCN(Cc1cccs1)c1ccccn1`, the Potency result in [1], in test [10] and in test [9] was “inactive” throughout. Also, the viability change in test [1] is -0.0804%. Also, the outcome in test [2], in test [3], in test [4], in test [5], in test [6] and in [7] was inactive.

Consider `C[C@]12CC[C@@H]3c4ccc(O)cc4C[C@@H](CCCCCCCCCS(=O)CCCC(F)(F)C(F)(F)F)[C@H]3[C@@H]1CC[C@@H]2O` (stereo partly drawn), for which the outcome in test [2], in [5], in test [6] and in test [7] was inactive. Also, the Potency result in test [10] and in [9] was “inactive” each time.

Take `C[C@@H](O)[C@H]1C(=O)N2C(C(=O)O)=C(SCCN=CN)C[C@H]12`: the Potency result in test [1], in test [8] and in [9] was “inactive” each time. Further, the viability change in [1] was -3.32%. The call in test [2], in test [6] and in test [7] was inactive.

Consider `CCn1nc(C(=O)O)c(=O)c2cc3c(cc21)OCO3`, for which the Potency result in test [1], in test [10] and in [9] was “inactive” in each case. In addition, the viability change in test [1] was -1.17%. Moreover, the compound was classed as inactive in test [2], in test [3], in test [4], in [5], in test [6] and in test [7].

On to `CC[N+](C)(C)c1cccc(O)c1`, for which the Potency result in test [1], in test [8] and in test [9] was “inactive” throughout. In addition, the viability change in test [1] came to 0.744%. The outcome in test [2], in test [3], in test [4], in test [5], in test [6] and in test [7] was inactive.

Take `CCCCOCCOCCOCc1cc2c(cc1CCC)OCO2`: the Potency result in test [8] is “inactive”. Also, in test [11], the activation is 19.3% (inactive) and -3.12% (inactive). In addition, the call in test [12], in [13] and in test [15] was inactive. Further, in [14], the max response turned out to be 7.63%.

Turning to `CN1CCN(CC(=O)N2c3ccccc3C(=O)Nc3cccnc32)CC1`, the Potency result in [1], in [10] and in test [9] was “inactive” in each case. Besides, the viability change in test [1] stood at 11.6%. For the same compound, the outcome in test [2], in test [3], in test [4], in [5], in test [6] and in [7] was inactive.

In the case of `CCc1cccc(N(C)C(N)=Nc2cccc3ccccc23)c1`, the Potency result in test [1] and in test [8] was “inactive” each time. For the same compound, in test [1], the viability change is -0.401%. Also, the compound was classed as inactive in test [2], in [3], in test [5], in test [6] and in test [7].

`CC(C)NNC(=O)c1ccncc1`: the Potency result in [1], in [8], in test [10] and in test [9] was “inactive” each time. Moreover, the viability change in test [1] worked out at 1.54%. The outcome in [2], in [3], in test [4], in test [5], in test [6] and in test [7] was inactive.
